{"source": "PubChem BioAssay (Tox21)", "note": "Inconclusive results are not listed. Where a call stands in place of a potency, no number is given. A number with no mark means an inactive call. The source made the active and inactive calls. The call rests on the fitted dose curve; in most records, active means well fitted cell-killing curve with a large enough effect in the repeat runs; inconclusive means weak or mixed curves, or effect the other way; inactive means flat fitted curve, though single readings scatter. Potency means the concentration at half of the fitted maximal effect.", "data": [{"test": "Nuclear factor erythroid 2-related factor 2/antioxidant responsive element (Nrf2/ARE) small molecule agonists: qHTS cell viability counter screen in human keratinocytes (AID 1919968); further: nearly all actives have a fitted effect of over 55% in size", "conditions": "KeratinoSens HaCaT ARE cells viability, CellTiter-Fluor, 24 h; series mostly up to 92.4 µM", "source_text": "U.S. Tox21 Program National Center for Advancing Translational Sciences [NCATS] Division of Preclinical Innovation [DPI] U.S. Environmental Protection Agency [EPA] National Institutes of Environmental Health Sciences [NIEHS] National Toxicology Program [NTP] U.S. Food and Drug Administration [FDA] Tox21 Assay Overview: Oxidative stress has been implicated in the pathogenesis of a variety of diseases ranging from cancer to neurodegeneration. The antioxidant response element (ARE) signaling pathway plays an important role in the amelioration of oxidative stress. The KeratinoSens (Givaudan, Switzerland) is an in vitro test method which quantifies luciferase induction as a measure of activation of Keap1-Nrf2-antioxidationt/electrophile response element (ARE) dependant pathway in HaCaT human keratinocytes stably transfected with a selectable plasmid. The KeratinoSens assay is a cell-based assay with a reporter cell line to detect potential skin sensitizers by their ability to induce the Nrf2/ARE-response. The activation of the report gene under culture conditions can be detected by ONE-Glo Luciferase Assay System (Promega, Madison, WI). This cell line has been used to screen the Tox21 10K compound library to identify agonists that induce oxidative stress. The cytotoxicity of the Tox21 compound library against the KS-ARE cell line was tested in parallel by measuring the cell viability using CellTiter- Fluor assay system (Promega, Madison, WI) in the same wells.\nTox21 Assay Protocol Summary: HaCaT derived cell line KeratinoSens were dispensed at 1,500 cells/5uL/well in 1536-well white wall/solid bottom plates using a Multidrop Combi (ThermoFisher Scientific, Waltham, MA) dispenser. After the assay plates were incubated at 37 C/5% CO2 for 5 h, 23 nL of compounds dissolved in DMSO, positive controls or DMSO only was transferred to the assay plate by a pintool workstation (Kalypsys, San Diego, CA). The plates were incubated at 37 C/5% CO2 for 23 h, followed by addition of 1uL/well of CellTiter-Fluor reagent into the assay plates using a Flying Reagent Dispenser (Aurora Discovery, San Diego, CA) for cell viability readout that measures cytotoxicity. After 1 h incubation at 37 C/5% CO2 the fluorescence intensity was measured using a ViewLux (PerkinElmer, Shelton, CT) plate reader.", "values": [{"smiles": "CCC[N+](CCC)(CCC)CCC", "Potency": "inactive"}, {"smiles": "CN(N=O)c1ccc([N+](=O)[O-])cc1", "Potency": "inactive"}, {"smiles": "CC(=O)[O][Pb]([c]1ccccc1)([c]1ccccc1)[c]1ccccc1", "Potency": "3.86 µM (active)"}, {"smiles": "CSCCCN=C=S", "Potency": "inactive"}, {"smiles": "Cc1ccc(-c2c(Cl)nc(C#N)n2S(=O)(=O)N(C)C)cc1", "Potency": "15.3 µM (active)"}, {"smiles": "CCn1cc[n+](C)c1", "note": "(tested in a mixture with another compound)", "Potency": "inactive"}, {"smiles": "NC1=NC(=O)C(c2ccccc2)O1", "note": "(stereo not given)", "Potency": "inactive"}, {"smiles": "CCOP(=O)(OCC)O/C(=C/Cl)c1ccc(Cl)cc1Cl", "Potency": "inactive"}, {"smiles": "C=CCN1CC[C@]23c4c5ccc(O)c4O[C@H]2C(=O)CC[C@@]3(O)[C@H]1C5", "Potency": "inactive"}, {"smiles": "N#CC(O)c1ccccc1", "note": "(stereo not given)", "Potency": "inactive"}, {"smiles": "ClP(Cl)(Cl)(Cl)Cl", "Potency": "inactive"}, {"smiles": "CCOP(O)OCC", "Potency": "inactive"}, {"smiles": "CCN(CC)C(=O)N[C@@H]1C=C2c3cccc4[nH]cc(c34)C[C@@H]2N(C)C1", "Potency": "inactive"}, {"smiles": "O=C(O)C(Br)(Br)Br", "Potency": "inactive"}, {"smiles": "C=CC[C@]1(O)CC[C@H]2[C@@H]3CCC4=CC(=O)CCC4=C3C=C[C@@]21C", "Potency": "inactive"}, {"smiles": "O=C(CBr)Nc1ccc(Cl)cc1C(=O)c1ccccc1F", "Potency": "inactive"}, {"smiles": "CCOP(=O)(Sc1ccccc1)Sc1ccccc1", "Potency": "inactive"}, {"smiles": "COC1CC(=C(c2cccs2)c2cccs2)C[N+](C)(C)C1", "note": "(stereo not given)", "Potency": "inactive"}, {"smiles": "COc1ncc(F)c2nc(S(=O)(=O)Nc3c(F)cccc3F)nn12", "Potency": "inactive"}, {"smiles": "IC(I)=C(I)I", "Potency": "27.3 µM (active)"}, {"smiles": "S=C=Nc1ccccc1", "Potency": "inactive"}, {"smiles": "N=C(N)[Se]", "Potency": "inactive"}, {"smiles": "CNN", "Potency": "inactive"}, {"smiles": "COc1cc(C[C@@H](C)N)c(OC)cc1C", "Potency": "inactive"}, {"smiles": "COP(N)(=S)OC", "Potency": "inactive"}, {"smiles": "NC(=O)C(Cl)Cl", "Potency": "inactive"}, {"smiles": "Nc1c(Br)cc(Br)c2c1C(=O)c1ccccc1C2=O", "activity change, negative = cytotoxicity": "-10.3% [at 19 µM]"}, {"smiles": "CCCCN(CCCC)C(=S)[S-].CCCCN(CCCC)C(=S)[S-].[Ni+2]", "Potency": "8.42 µM (active)"}, {"smiles": "NNCCO", "Potency": "inactive"}, {"smiles": "CO/N=C(/C(=O)OC)c1ccccc1COc1ccccc1C", "Potency": "inactive"}, {"smiles": "CC[N+]1(C)CCCC(OC(=O)C(O)(c2ccccc2)c2ccccc2)C1", "note": "(stereo not given)", "Potency": "inactive"}, {"smiles": "CCN(CC)CCOC(=O)C(C)(c1ccccc1)c1ccccc1", "Potency": "inactive"}, {"smiles": "CC(C)(C)NCC(O)c1cc(Cl)c(N)c(Cl)c1", "note": "(stereo not given)", "Potency": "inactive"}, {"smiles": "ClCCCCl", "Potency": "inactive"}, {"smiles": "CCCN(CCC)C(=O)Cc1c(-c2ccc(Cl)cc2)nc2ccc(Cl)cn12", "Potency": "inactive"}, {"smiles": "COc1cc(C[C@@H](C)N)c(OC)cc1Br", "Potency": "inactive"}, {"smiles": "C=CC(=O)OCCN(C)C", "Potency": "inactive"}, {"smiles": "CC(=O)[O-].CC(=O)[O-].CC(=O)[O-].[Cr+3]", "Potency": "inactive"}, {"smiles": "C[C@]12CC[C@@H]3c4ccc(OC(=O)N(CCCl)CCCl)cc4CC[C@H]3[C@@H]1CC[C@@H]2O", "Potency": "inactive"}, {"smiles": "CC(C)O.CC(C)O.OCCN(CCO)CCO.OCCN(CCO)CCO.[Ti]", "Potency": "inactive"}]}]}
